Test results reported in PubChem BioAssay AID651815 (National Center for Advancing Translational Sciences (NCATS), 2012).
Among all 2,100 compounds or so, about 1,100 (52%) were called active. Not shown: some 29% with an inconclusive outcome. Calls follow the shape of the dose curve; as a rule, active = well fitted inhibition curve with a large enough effect; inconclusive = small, poorly fitted or top-dose-only effect; inactive = no such curve, though single readings can be large or run the other way. The set was probably picked from earlier hits. The list shows a part of the results.

Target: DNA dC->dU-editing enzyme APOBEC-3F (Homo sapiens) (UniProt Q8IUX4)
Assay: qHTS for inhibitors of Vif-A3F interactions: Cherry picks counterscreen; also: nearly all actives have a fitted effect of over 65% in size
Settings: HeLa A3F-eYFP/Vif cells, eYFP fluorescence, 24 h; series mostly up to 46.1 µM
Summary of the method: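 Rescue of Vif-driven A3F-eYFP degradation read as cellular eYFP fluorescence after 24 h compound exposure (several concentrations) in stable HeLa cells; MG132 (2 mM stock) as positive control.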
Potency is read from the fitted curve at half-maximal effect.

DNA dC->dU-editing enzyme APOBEC-3F (Homo sapiens), sequence (Q8IUX4 whole entry, looked up): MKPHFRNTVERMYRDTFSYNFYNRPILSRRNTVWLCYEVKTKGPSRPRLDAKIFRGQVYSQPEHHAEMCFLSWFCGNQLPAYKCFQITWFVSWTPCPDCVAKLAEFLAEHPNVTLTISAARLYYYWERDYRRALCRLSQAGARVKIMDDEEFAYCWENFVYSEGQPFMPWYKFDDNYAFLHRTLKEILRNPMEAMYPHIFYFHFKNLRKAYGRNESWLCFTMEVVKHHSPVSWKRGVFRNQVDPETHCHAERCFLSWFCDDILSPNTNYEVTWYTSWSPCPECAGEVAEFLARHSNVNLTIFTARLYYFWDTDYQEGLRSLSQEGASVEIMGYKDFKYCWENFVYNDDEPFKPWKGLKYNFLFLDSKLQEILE

| SMILES | Potency |
| --- | --- |
| Cc1cccc(N2CCN(C(=O)c3ccncc3)CC2)c1C | 9.94 µM (active) |
| Cc1cccc(Cn2c(=O)n(CCCC(=O)NCc3ccco3)c(=O)c3ccccc32)c1 | 8.86 µM (active) |
| Cc1cc(C)cc(NC(=S)NC(=O)C2CC2)c1 | inactive |
| COCCCN(C(C)=O)c1nc(-c2ccc(OC)cc2)cs1 | 17.7 µM (active) |
| Cc1ccc(NC(=S)Nc2ccccn2)c(C)c1 | inactive |
| COc1ccc(NC(=O)c2ccc3c(c2)c(C)c(C)n3Cc2ccc(F)cc2)cc1 | 4.61 µM (active) |
| N#CC(=Cc1ccccn1)c1nc(-c2ccc(Cl)cc2)cs1 | 12.5 µM (active) |
| CCOc1cc(N(CC)CC)ccc1/C=C(/C#N)c1nc2ccccc2[nH]1 | inactive |
| c1ccc(N=NC2=NN(c3ccccc3)CS2)cc1 | inactive |
| CCCC(=O)Nc1nc2ccc(NC(=O)c3ccccc3F)cc2s1 | 4.44 µM (active) |
| O=S(=O)(Nc1nc2ccccc2nc1N1CCN(c2ccccn2)CC1)c1ccc(Cl)cc1 | 16.4 µM (active) |
| Cc1ccc(/C=C2/CNC/C(=C/c3ccc(C)cc3)C2=O)cc1 | 9.94 µM (active) |
| O=C(NNC1=Nc2cccc3cccc1c23)c1ccc(Br)cc1 | 23.1 µM (active) |
| CN(C)c1ccc(/C=N/NC(=O)c2cc(-c3ccc4c(c3)OCO4)n[nH]2)cc1 | 15.8 µM (active) |
| Cc1cccc2cc3c(N)c(C(=O)N4CCCc5ccccc54)sc3nc12 | 20.6 µM (active) |
| CC(C)c1ccc(NC(=O)Nc2cnccn2)cc1 | 17.7 µM (active) |
| COc1cccc(/C(O)=C/c2nc3ccc(C(=O)NCCc4ccc(Cl)cc4)cc3[nH]c2=O)c1 | 16.4 µM (active) |
| O=C(CN1c2cccc3cccc(c23)S1(=O)=O)Nc1ccc(S(=O)(=O)N2CCOCC2)cc1 | inactive |
| O=C(NCC1CCCO1)c1nn2c(C(F)(F)F)cc(-c3cc(Br)cs3)nc2c1Br (centres undefined) | 11.6 µM (active) |
| CCCC1=Nc2cc(C(=O)NCc3ccco3)ccc2Sc2ccccc21 | 1.98 µM (active) |
| C=C(/C=C/c1ccc(N(C)C)cc1)c1nc2ccccc2s1 | 18.4 µM (active) |
| COc1ccc(S(=O)(=O)N2N=C(C)Oc3ccccc3C2=O)cc1 | 3.14 µM (active) |
| Oc1ccc(/C=N\Nc2nncc(-c3ccccc3)n2)cc1 | 19.8 µM (active) |
| COc1ccc2[nH]c3c(c2c1)CCNC3c1ccc([N+](=O)[O-])o1 (centres undefined) | 18.4 µM (active) |

| SMILES | Potency |
| --- | --- |
| Cc1cc(N)cc(C)c1-c1c(Br)cc(N)cc1Br | 12.5 µM (active) |
| CC(C)N1CCc2c(sc(NC(=O)c3cc4cc([N+](=O)[O-])ccc4s3)c2C(N)=O)C1 | 23.1 µM (active) |
| CN(C)c1ccc(/C=C/c2ccnc3ccccc23)cc1 | 18.4 µM (active) |
| COc1ccc(C2CC(c3ccncc3)=NN2c2ccc(S(N)(=O)=O)cc2)cc1 (centres undefined) | 20.6 µM (active) |
| Cc1ccc(NC(=O)/C=C/c2ccc([N+](=O)[O-])s2)c(C)c1 | 18.4 µM (active) |
| Fc1ccc2nc3[nH]c4ccccc4c3nc2c1 | 0.886 µM (active) |
| CCc1ccc(-c2cc(C(F)(F)F)n3nc(C(=O)Nc4cnn(Cc5ccc(C)cc5)c4)cc3n2)s1 | 16.4 µM (active) |
| CN(C)CCCNc1cc(N2CCN(C3CCCCC3)CC2)c2noc3c2c1C(=O)c1ccccc1-3 | 2.59 µM (active) |
| Cc1ccc(N/C(N)=N/c2nc(CSc3nnc(C)s3)cc(=O)[nH]2)c(C)c1 | 1.77 µM (active) |
| CCCCN(CCCC)c1ccc(/C=C/c2ccnc3ccccc23)cc1 | 23.1 µM (active) |
| CN1/C(=C\C=C(/C#N)C(=O)Nc2ccccc2F)C(C)(C)c2ccccc21 | 16.4 µM (active) |
| CCN(CC)c1ccc(/C=N/N=C(N)N)c(O)c1 | 4.44 µM (active) |
| Cc1ccc(NC(=O)/C=C/c2ccc([N+](=O)[O-])s2)cc1 | 10.3 µM (active) |
| O=C1CC(c2ccccc2F)c2cc3c(cc2N1)CCC3 (centres undefined) | 2.5 µM (active) |
| CN1C(=S)N(c2cccnc2)C(=O)/C1=C\c1ccc(N(C)C)cc1 | 9.94 µM (active) |
| COc1ccc(-n2nnnc2-c2ccccc2)cc1 | 2.5 µM (active) |
| CCN(CC)c1ccc2cc(-c3nc4ccccc4n3C)c(=O)oc2c1 | 7.31 µM (active) |
| COC(=O)c1cnc(Nc2cc(C)ccc2OC)c2ccccc12 | inactive |
| CC(NC(=O)c1ccc(Nc2nc3ccccc3n3nnnc23)cc1)c1ccccc1 (centres undefined) | 18.4 µM (active) |
| Cc1cc(N2CCCC2)ccc1/C=C1/C(=O)N(C)C(=S)N1C | inactive |
| O=Cc1sc(Nc2ccccc2)nc1Cl | 16.4 µM (active) |
| CCn1c(O)c(/C=N/N=C/c2ccc(OC)cc2)c2cc(C3=NNC(=O)CC3)ccc21 | 6.51 µM (active) |
| Nc1c(C(=O)N/N=C/c2ccc(F)cc2)oc2nc(-c3ccccc3)cc(-c3ccco3)c12 | 14 µM (active) |
| N#CC1=C(N)Oc2cc(N)ccc2C1c1ccccc1F (centres undefined) | 4.98 µM (active) |

| SMILES | Potency |
| --- | --- |
| O=c1oc2cc(O)ccc2cc1-c1nc(-c2ccc(Cl)c(Cl)c2)cs1 | 2.06 µM (active) |
| COc1ccc2nc(SCC(=O)N3CC(=O)Nc4ccccc43)c(C#N)cc2c1 | 16.4 µM (active) |
| N#CCSc1ccccc1NC(=O)CN1C(=O)NC(CCc2ccccc2)C1=O (centres undefined) | inactive |
| CN(C)CCNc1ccc2ncn3c4ccc(O)cc4c(=O)c1c23 | 20.6 µM (active) |
| COc1ccc(N=Cc2c(O)n(-c3cccc(C)n3)c(=O)c3ccccc23)c(OC)c1 | 23.1 µM (active) |
| COc1ccc(/C=N/NC(=O)c2cccnc2)cc1COc1ccc(NC(C)=O)cc1 | 12.5 µM (active) |
| CN1CCCc2cc(/C=C/c3ccnc4ccccc34)ccc21 | 2.59 µM (active) |
| CN1CCN(c2nc3ccccc3nc2NS(=O)(=O)c2ccc(Br)cc2)CC1 | 18.4 µM (active) |
| CC1(C(=O)NCc2ccccc2)Cc2c(-c3ccc(C(N)=O)cc3)ccnc2O1 (centres undefined) | 7.9 µM (active) |
| Cc1ccccc1NCC(=O)N=Nc1c(O)[nH]c2ccc([N+](=O)[O-])cc12 | inactive |
| CCOC(=O)c1cc2n(c1/N=C/N(C)C)-c1ccccc1C2=O | 18.4 µM (active) |
| COc1cc(/C=N/Nc2ccc(Cl)nn2)cc(OC)c1O | inactive |
| Cc1ccc(S(=O)(=O)Nc2cc(-c3nn(C)c(=O)c4ccccc34)ccc2N2CCOCC2)cc1 | 12.5 µM (active) |
| Cc1ccc(C2=NN(S(=O)(=O)c3ccccc3)C(c3ccccc3O)C2)cc1 (centres undefined) | 18.4 µM (active) |
| Cc1cc(C)cc(C(=O)N2CC(=O)Nc3ccccc32)c1 | 0.994 µM (active) |
| CCOc1cc(-c2nnc(SCC(=O)NCc3ccccc3)nc2-c2ccc(OC)c(OCC)c2)ccc1OC | 2.31 µM (active) |
| Cc1c(C(=O)Nc2ccc(C(C)C)cc2)sc2nc3n(c(=O)c12)CCC3 | inactive |
| CN(C)c1ccc(/C=C/c2nc3ccccc3c(=O)n2CCO)cc1 | 23.1 µM (active) |
| COc1cc(CCC(=O)Nc2nnc(C)s2)cc(OC)c1OC | 4.44 µM (active) |
| COc1ccc(C(=O)N/N=C/c2cc(Br)ccc2O)cc1OC | inactive |
| CN(C)c1ccc(/C=C/c2ccnc3ccc(N)cc23)cc1 | 23.1 µM (active) |
| O=C1c2cccc3c(N4CCCCC4)ccc(c23)C(=O)N1c1cccc(O)c1 | 3.66 µM (active) |
| CCOC(=O)Cc1ccc(Nc2nc3cc(-c4sccc4C)sc3c(=O)n2C)cc1 | 3.96 µM (active) |
| COc1cc(OC)c(OC)cc1/C=C1\CC(C)C/C(=C\c2cc(OC)c(OC)cc2OC)C1=O (centres undefined) | 18.4 µM (active) |

| SMILES | Potency |
| --- | --- |
| C=CCSc1nc2ccccc2n1C(=O)/C=C/c1cc(OC)c(OC)c(OC)c1 | 6.27 µM (active) |
| COc1c(-c2ccc(O)c(O)c2)oc2cc(O)cc(O)c2c1=O | 12.5 µM (active) |
| COc1cccc(/C(O)=C/c2nc3ccc(C(=O)NCCc4cccc(C)c4)cc3[nH]c2=O)c1 | 16.4 µM (active) |
| COC(=O)c1sc2nc(CSc3ccc(Br)cc3)[nH]c(=O)c2c1C | inactive |
| COc1cc2cc(-c3ccc(OC)c(OC)c3C)nc(N)c2cc1OC | 1.77 µM (active) |
| Cc1c(N=C2N=C(NC(=O)c3cccs3)c3ccccc32)c(=O)n(-c2ccccc2)n1C | 14 µM (active) |
| COc1ccc(NC(=S)Nc2ncccc2C)c(OC)c1 | inactive |
| O=S(=O)(Nc1nc2n(n1)C(c1ccccc1)C=C(c1ccc(Cl)cc1)N2)c1ccccc1 (centres undefined) | inactive |
| COc1cc(OC)c(/C=C/c2ccnc3ccccc23)c(OC)c1 | 5.8 µM (active) |
| Cc1ccc(N2C(=O)CS/C2=C(\C(Cl)=C(Cl)Cl)[N+](=O)[O-])cc1 | inactive |
| CCOC(=O)c1c(C)sc(-c2c(-c3ccccc3)[nH]c3[nH]c(=O)[nH]c(=O)c23)c1O | 23.1 µM (active) |
| COc1ccc(/C=N/NC(=O)c2cc3c(OC)ccc(OC)c3[nH]2)cc1O | 4.44 µM (active) |
| COc1ccc(-c2cc(NC=O)c3ncc(-c4ccc(OC)c(OC)c4)n3c2)cc1OC | 4.44 µM (active) |
| CC(C)n1cc(NC(=O)c2cc(-c3ccccc3)on2)cn1 | 3.53 µM (active) |
| Cc1c(N2C(=O)/C(=C/c3ccc(N(C)C)cc3)N(C)C2=S)c(=O)n(-c2ccccc2)n1C | 20.6 µM (active) |
| c1ccc2[nH]c(NN=C3CCCCCC3)nc2c1 | inactive |
| Cc1cc2nc3c(=O)n(CCc4ccccc4)c(=O)[nH]c3nc2cc1N | 5.17 µM (active) |
| Cc1cc(/C=C2\SC(=S)N(C)C2=O)c(C)n1-c1ccccc1O | 18.4 µM (active) |
| Cc1ccc(NC(=S)N/N=C2\CCCCC2C)cc1 (centres undefined) | inactive |
| Nc1c(C(=O)c2ccc(Cl)cc2)sc2nc3c(cc12)CCC3 | 18.4 µM (active) |
| CN(C)c1ccc(/C=C/C(=O)c2c(O)c3ccccc3oc2=O)cc1 | 4.11 µM (active) |
| O=C(N/N=C/c1cccc2ccccc12)c1cc2ccccc2o1 | 7.9 µM (active) |
